Among the data in PubChem BioAssay (Tox21) are Potency, viability change, negative = cytotoxic and activity change, negative = cytotoxicity values, retold here.

Results filed as inconclusive are left out. Unmarked numbers belong to inactive results. The source made the active and inactive calls. The call rests on the fitted dose curve; in most records, active means well fitted cell-killing curve with a large enough effect in the repeat runs; inconclusive means weak or mixed curves, or effect the other way; inactive means flat fitted curve, though single readings scatter.

Assay [1] in a line: cAMP Responsive Elements (CRE) small molecule antagonists, cell-based qHTS assay: qHTS cell viability counter screen (AID 2060913). Further: nearly all actives have a fitted effect of over 40% in size. The conditions noted are these: CRE-bla HEK293T viability, CellTiter-Glo luminescence, 5 h; series mostly up to 92.4 µM. The procedure, abridged:
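Steps: cells plated and held 18 hrs at 37 C/5% CO2; compounds and NKH477 (0.25 uM final) added; 3 hrs incubation; reporter substrate read; CellTiter-Glo added to measure cytotoxicity by luminescence.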

The nature of assay [2]: cAMP Responsive Elements (CRE) small molecule agonists, cell-based qHTS assay: qHTS cell viability counter screen (AID 2060914). Further: nearly all actives have a fitted effect of over 50% in size. The conditions noted are these: CRE-bla HEK293T viability, CellTiter-Glo luminescence, 5 h; series mostly up to 92.4 µM. In short, it runs like this:
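Luminescence read-out (CellTiter-Glo, 30 min RT) of ATP-based viability in CRE-bla HEK 293T cells, run in the same wells as the β-lactamase reporter assay after 3 h compound treatment at 37 °C.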
On the % scale 0 is the no-effect control and ±100 the full control effect.

Turning to `COCCOCCOCCOCCO`, the Potency entry in assay [1] and in assay [2] was “inactive” throughout.

As to `Cc1ccc([N+](=O)[O-])cc1N`, the Potency entry in assay [1] and in assay [2] was “inactive” throughout.

Take `CCc1cccc(C)c1N`: the Potency result in assay [1] and in assay [2] was “inactive” each time.

As for `CCSC(=O)N(CC)CC`, the Potency entry in assay [1] and in assay [2] was “inactive” each time.

For the compound `CNC(=S)N(C)C`, the Potency entry in assay [1] and in assay [2] was “inactive” in each case.

For the compound `COc1ccc2cc1Oc1ccc(cc1)C[C@H]1c3c(cc4c(c3Oc3cc5c(cc3OC)CCN(C)[C@@H]5C2)OCO4)CCN1C`, the Potency result in assay [1] and in assay [2] was “inactive” in each case.

`Cc1cc(C2CCCCC2)n(O)c(=O)c1`: the Potency result in assay [1] and in assay [2] was “inactive” throughout.

`O=C(OCCCCCCOC(=O)c1ccccc1)c1ccccc1`: the Potency result in assay [1] and in assay [2] was “inactive” each time.

`C=CC(=O)OCCC#N`: the Potency entry in assay [1] and in assay [2] was “inactive” in each case.

In the case of `CCCS(=O)c1ccc2nc(NC(=O)OC)[nH]c2c1` (stereo unspecified), the Potency entry in assay [1] and in assay [2] was “inactive” throughout.

On to `COc1ccc(N)c([N+](=O)[O-])c1`, for which the Potency entry in assay [1] and in assay [2] was “inactive” throughout.

Take `Cc1ccccc1N=C(N)N=C(N)N`: the Potency entry in assay [1] and in assay [2] was “inactive” each time.

As to `Cc1c[nH]c(=S)[nH]c1=O`, the Potency result in assay [1] and in assay [2] was “inactive” each time.

In the case of `CC(=O)OCC(=O)[C@@]1(O)CC[C@H]2[C@@H]3CCC4=CC(=O)C=C[C@]4(C)[C@@]3(F)[C@@H](O)C[C@@]21C`, the Potency result in assay [1] and in assay [2] was “inactive” in each case.

With `CC(C)=CCC[C@@](C)(O)[C@H]1CC=C(C)CC1`, the Potency entry in assay [1] and in assay [2] was “inactive” each time.

For `O=C(OOC(=O)c1ccccc1)c1ccccc1`, the Potency result in assay [1] and in assay [2] was “inactive” throughout.

Take `CC(=O)S[C@@H]1CC2=CC(=O)CC[C@]2(C)[C@H]2CC[C@@]3(C)[C@@H](CC[C@@]34CCC(=O)O4)[C@H]12`: the Potency result in assay [1] and in assay [2] was “inactive” throughout.

Regarding `O=c1[nH]c(=O)c2[nH]c(=O)[nH]c2[nH]1`, the viability change, negative = cytotoxic in assay [1] was -5.49% [at 8.39 µM]. Moreover, in assay [2], the activity change, negative = cytotoxicity was 8.03% [at 8.39 µM].
